Most compounds without a hit are left out; they make up all but 3.7% or so of the library.
D3 ag – D3 dopamine receptor (human) agonism; P35462; D3R DiscoveRx beta-arrestin cells, luminescence, 90 min; max activation, %; 410,000 compounds, 0.58% hits; in the data active = max activation above about 30%; also: 0% is about no effect
Target sequence (P35462 whole entry, looked up): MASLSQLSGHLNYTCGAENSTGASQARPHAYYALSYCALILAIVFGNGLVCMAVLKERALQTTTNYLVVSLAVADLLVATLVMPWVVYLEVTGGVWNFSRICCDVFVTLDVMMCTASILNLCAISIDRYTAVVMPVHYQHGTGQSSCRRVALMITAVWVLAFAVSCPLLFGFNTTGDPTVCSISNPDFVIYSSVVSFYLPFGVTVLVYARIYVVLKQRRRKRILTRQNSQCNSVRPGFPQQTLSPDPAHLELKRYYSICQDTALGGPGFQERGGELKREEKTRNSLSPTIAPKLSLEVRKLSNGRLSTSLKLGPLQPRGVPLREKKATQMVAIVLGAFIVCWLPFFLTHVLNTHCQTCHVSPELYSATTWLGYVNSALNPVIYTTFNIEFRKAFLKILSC
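Cells at 1500/well, incubated overnight, then treated with pinned compounds (dopamine as control) for 90 min at 37 degrees C. DiscoveRx reagent added for 30 - 60 minutes at room temperature; luminescence read.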
PTHR1 ag – agonists of human PTHR1 parathyroid hormone receptor | Q03431 | HEK293 GP2 PTHR1 cells, GloSensor cAMP luminescence, 1 h | Potency, µM (series often up to 115 µM), inactives show top-dose activation, hits mostly activators | 410,000 compounds, 0.075% hits | AID 743266; also: potency is read from the fitted curve at half-maximal effect; nearly all actives have a fitted effect of over 55% in size
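HEK-293-derived GP2 cells expressing PTHR1 and a GloSensor cAMP reporter, 3,000/well, plated overnight, given luciferin plus IBMX (each 0.5 mM as added) for 1 h at 37 °C, then compound for 1 h at 37 °C. Luminescence was read after 15 min at room temperature.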
RGS4 inhibitor – inhibitors of human regulator of G protein signaling 4; Potency, µM (highest dose often 114 µM), without a hit: top-dose activity change, negative = inhibition, most hits filed as inhibitors; AID 504845; 390,000 compounds, 0.039% hits; Transcreener GDP fluorescence polarization, RGS4-accelerated GTP hydrolysis; P49798; also: potency is read from the fitted curve at half-maximal effect; % is scaled to controls: 0 for no effect and ±100 for the full control effect; nearly all actives have a fitted effect of over 75% in size
Target sequence (P49798 whole entry, looked up): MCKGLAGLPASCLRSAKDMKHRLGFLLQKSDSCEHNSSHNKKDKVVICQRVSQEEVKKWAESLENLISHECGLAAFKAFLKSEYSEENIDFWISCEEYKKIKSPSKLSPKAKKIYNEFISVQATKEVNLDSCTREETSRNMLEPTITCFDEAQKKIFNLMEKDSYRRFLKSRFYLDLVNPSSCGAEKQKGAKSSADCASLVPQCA
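MLSMR compounds (23 nl, pin-transferred) preincubated 10 min at room temperature with a 500nM (2x) first reagent, then RGS4 at 900nM (2x) plus Transcreener GDP mix added; fluorescence polarization (620/688 nm) read before and after 90 min at 30 °C.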
B2AR arrestin – beta2AR (human) beta-arrestin recruitment activity | 330,000 compounds, 0.02% hits | P07550 | Potency, µM (doses to about 46.1 µM), for the others: top-dose activation, usual class: activators | beta-arrestin recruitment to beta2AR, cell-based reporter;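 also: potency is read from the fitted curve at half-maximal effect; 0% = DMSO controls and full agonism = EC100 isoproterenol or metaproterenol; nearly all actives have a fitted effect of over 65% in size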
BRCA1 expr up – BRCA1 expression activation; MCF7-BRCA1-FFLuc reporter, luminescence, 48 h; response scale: scaled: vehicle 0%, 10 µM genistein 100%; Potency, µM (doses to about 46.1 µM), for the others: top-dose activation, hits mostly activators; 380,000 compounds, 1.1% hits; AID 624202; also: potency is read from the fitted curve at half-maximal effect; nearly all actives have a fitted effect of over 80% in size
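First, MCF7-BRCA1-FFLuc cells (2000/well) attach for 2 h; next, compounds are pin-added and incubated 48 h at 37 °C; finally, luciferase reagent is added and luminescence read after 15 min.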
DRD3 antagonist – D3 dopamine receptor (human) antagonism; 360,000 compounds, 2.5% hits; max response, negative = inhibition, %; D3R cells, DiscoveRx beta-arrestin luminescence, antagonist mode; stronger effect = lower value; in the data active = max response below about -50%; inconclusive = no clear call, values can overlap the other calls; also: % is scaled to controls: 0 for no effect and ±100 for the full control effect
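Cells plated overnight at 1500 cells/well, then exposed to library compounds with dopamine controls for 90 minutes at 37 degrees C. DiscoveRx reagent added for 30–60 minutes at room temperature; luminescence read, quantitative HTS format.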
* = called active by the depositor; i = inactive; ? = inconclusive; . = no result given; ! = not confirmed by another sample; [ ] = another dose, or the depositor's remark. Unless noted, calls follow the shape of the dose curve; as a rule, active = well fitted curve in the direction sought with a large enough effect; inconclusive = small, poorly fitted or top-dose-only effect, or another doubt; inactive = no such curve, though single readings can be large; an effect the other way counts as inactive or inconclusive.

SMILES	D3 ag	PTHR1 ag	RGS4 inhibitor	B2AR arrestin	BRCA1 expr up	DRD3 antagonist
CN(C)c1ccc(NC(=O)CN2CCC(O)(c3ccccc3)CC2)cc1	-17	i	3%	0%	-9%	-79*
CNC(=S)NNC(=O)c1cccn(Cc2cccc(C(F)(F)F)c2)c1=O	8	i	-28%	0%	1%	11
COc1ccc(C(CCN2CCCC(C)C2)c2c(OC)cc(OC)c3c(-c4ccccc4)cc(=O)oc23)cc1 (stereo not drawn)	-56	-87%	0%	-1%	0%	-53*
CN(Cc1ccc(OCC(O)CN2CCCCC2)cc1)Cc1ccnc2ccccc12 (stereo not drawn)	-5	-29%	-11%	-1%	-27%	?
CN1CCN(C(c2ccccn2)c2cc(Cl)c3cccnc3c2O)CC1 (stereo not drawn)	-18	i	?	?	-68%	-126*
O=C1Nc2ccccc2Nc2ncccc21	-6	-3%[57.5 µM]	22%	0%	-17%	16
c1ccc(CCNCC2COc3ccccc3O2)cc1 (stereo not drawn)	-3	3%	-18%	0%	?	-85*
O=C(CCc1nc(-c2ccccc2F)no1)NCc1ccco1	1	-17%[57.5 µM]	7%	0%	23%	-88*
COc1ccc([C@]23Cc4cc(C#N)ccc4C(O2)C2=C(CC4(CCCCC4)OC2=O)O3)cc1	.	.	.	0%[9.22 µM]	.	.
C/C(=N\NC(=O)c1sccc1C)c1cccnc1	-6	-10%	-17%	0%	2.8µM*	-17
CCN1CCN(c2ccc(NC(=O)COc3ccccc3Cl)cc2)CC1	2	-38%	42%	-1%	-23%	-64*
COc1cc(O)cc(/C=C/c2ccccc2)c1	70*	-56%	22%	.	?	6
Cc1ccc(Nc2c(-c3ccccn3)nc3cc(C)ccn23)cc1	-32	-36%	-9%	3%	-81%	-88*
CN(C)CCCN(C(=O)CCOc1ccccc1)c1nc2c(F)cccc2s1	-14	?	-22%[56.9 µM]	0%	-60%	-99*
O=C(CCC(=O)c1ccc(F)cc1)NCC1(N2CCCCC2)CCCCC1	-12	-50%	30%	-1%	-20%	-88*
O=C(c1ccco1)N1CCN(Cc2cccc3ccccc23)CC1	32*	-16%	7%	0%	-19%	-14
CC(C)c1ccc(Nc2n[nH]c(=S)s2)cc1	5	-2%	.	.	2.5µM*	0
CCOC(=O)N1CCN(C(=O)CC(C)S(=O)(=O)c2cc3c(cc2C)NC(=O)CO3)CC1 (stereo not drawn)	6	i	12%[11.4 µM]	0%	-3%	-9
S=C1NCCN1CC1CCN(CCCC2CCCC2)CC1	-37	-35%	-5%	.	-6%	-18
O=C1NC[C@@H](CCCCN2C[C@H](Cc3ccc(O)cc3)N(CC3CCCCC3)C(=O)C2=O)N(Cc2ccccc2)C1=O	-15	i	.	.	18%	-75*
Cc1ccc2c(c1)NC(=O)c1cccnc1N2	-8	-40%[57.5 µM]	-52%	-1%	4.5µM*	4
COc1ccccc1CNC(=O)CSc1nnc(C)c2c(C)n(-c3ccccc3)nc12	-11	-7%	8%	.	.	.
COC(c1ccccc1)(c1ccccc1)[C@H](Oc1nc(C)cc(C)n1)C(=O)O	8	.	.	.	.	.
CCCCN1CCc2c(c3ccccc3n2Cc2ccccc2)C1	-21	i	-3%	0%	-41%	-93*
CC1CCCC(NC(=O)c2n[nH]c(=O)c3ccccc23)C1C (stereo not drawn)	12	-4%[57.5 µM]	-3%	-1%	11µM*	?
SMILES	D3 ag	PTHR1 ag	RGS4 inhibitor	B2AR arrestin	BRCA1 expr up	DRD3 antagonist
COc1ccccc1N(CC(N)=O)S(=O)(=O)c1ccc(C)cc1	9	i	8%	0%	-7%	-76*
C[C@H]1CN([C@@H](C)CO)C(=O)CCCn2nncc2CO[C@@H]1CN(C)S(=O)(=O)c1ccccc1	-3	-13%	.	.	2%	-3
C[C@@H](O)[C@H]1C(=O)N2C(C(=O)O)=C([C@H]3CCCO3)S[C@H]12	-2	.	.	.	.	.
CCOc1ccc(OCC)c(NC(=O)CN2CCN(c3cccc(C)c3C)CC2)c1	7	i	0%	0%	2%	-19
C=C1CC(Cn2cc(Br)c(=O)[nH]c2=O)(c2ccc(-c3ccccc3)cc2)OC1=O (stereo not drawn)	-4	-30%	?	.	-99%	-89*
Nc1nc(N2CCN(C(=O)c3ccco3)CC2)nc2ccccc12	-6	-6%[57.5 µM]	-32%[56.9 µM]	-1%	?	11
CCCN1CCC(NC(=O)C2CCN(C(C)=O)CC2)CC1	-2	-25%	-7%	0%	4%	10
Cc1ccc(F)cc1NC(=O)COC(=O)COc1ccc(C#N)cc1	-14	?	1%	-1%	3%	-23
c1ccc(COCCN2CCN(CCOCc3ccccc3)CC2)cc1	5	i	10%	-1%	0%	-69*
Nc1nc2ccccc2n1/N=C/c1ccc(Br)cc1	2	-19%	-6%	0%	5%	4
COC(=O)c1cc(NC(=O)CN(c2ccccc2)S(=O)(=O)N(C)C)ccc1Cl	-2	-4%	0%	.	-14%	.
CCC(O)(C(=O)Nc1ccccc1C(F)(F)F)c1ccccc1OC (stereo not drawn)	5	-22%	15%	1%	-7%	6
COc1cccc(-c2nc3nc(C)cc(C)n3c2NCc2ccccc2)c1	5	-58%	.	.	9%	-15
Cc1c(Cl)cccc1NC(=O)c1ccc2c(c1)CCCN2S(C)(=O)=O	-11	-44%	-4%	.	.	.
CC1C(=O)C(C)C(c2ccc(Cl)cc2)NC1c1ccc(Cl)cc1 (stereo not drawn)	-6	-21%	8%	.	1%	-61*
O=C(CCCc1c[nH]c2ccccc12)NCCc1c[nH]c2ccccc12	-5	6%	23%	0%	-77%	-19
CCOc1ccc(/C=C/C(=O)c2ccccc2)cc1	1	-43%	-6%	0%	13µM*	21
c1ccc(CN2CCC3(CCCc4ccccc43)CC2)cc1	-91	28%	8%[56.9 µM]	0%	-21%	-105*
C[C@H]1C[C@@H]2[C@H]([C@@H](O)C[C@@]3(C)[C@H]2CC[C@]3(O)C(=O)COC(=O)CCC(=O)O)[C@@]2(C)C=CC(=O)C=C12	2	.	.	.	.	.
O=C(O)CSc1cc(NS(=O)(=O)c2cccc([N+](=O)[O-])c2)c2ccccc2c1O	-16	-21%	-32%[11.4 µM]	0%	-96%	-51*
Cc1c(Cl)cccc1NC(=O)CCS(=O)(=O)c1cccc2nsnc12	-12	-28%	1%	.	5%	.
COc1ccc(OC)c(NC(=O)C2CCN(Cc3cnn(-c4ccccc4)c3-n3cccc3)CC2)c1	-10	-3%[57.5 µM]	12%	0%	-69%	-65*
Cc1cccc(C(=O)Nc2ccc(C(=O)/C=C/c3cccnc3)cc2)c1	-12	-26%	?	-4%	-36%	-81*
COc1ccc2nc(NC(=O)CN3CCN(C)CC3)sc2c1	3	i	-23%	0%	32%	-59*
COc1cccc(C(=O)NC2CC3CCCC(C2)N3CC(=O)Nc2ccc(N(C)C)cc2)c1 (stereo not drawn)	-2	-16%	-13%	-1%	-30%	8
CCc1ccc(C(c2ccc(CC)cc2)C(Cl)Cl)cc1	0	-69%	3%	0%	-8%	-110*
COc1ccccc1C(NC(=O)C1CCN(CCOc2ccccc2)CC1)c1ccccn1 (stereo not drawn)	-7	i	.	.	16%	-55*
